{"source": "ChEMBL document CHEMBL3988442", "about": "“University of Dundee, Small-Polar-MMV Screening Library” (2021)", "note": "Screen size: about 69,000 compounds; about 950 (1.4%) showed an effect of 50% or more. This is one part of a sample in which strong results are shown more often than they occur."}
{"system": "Mycobacterium tuberculosis", "assay": "Cornell M. t heat shock assay; further: in the data most compounds retested in dose-response had high values", "assay_type": "functional, organism-based", "set-up": "dose or concentration left out as unconfirmed", "units": {"Percent Effect": "%"}}
{"smiles": "CC(=O)N1N=C(c2ccccc2)OC1C(=O)NCCc1cccc(F)c1", "note": "(stereo unspecified)", "Percent Effect": 26}
{"smiles": "CCC(=O)N1CCC2(CC1)CN(CCO)Cc1ccccc12.O=C(O)C(F)(F)F", "Percent Effect": -19.17}
{"smiles": "CSCC(=O)Nc1ncn(Cc2cccc(Br)c2)n1", "Percent Effect": -31.04}
{"smiles": "O=C(O)C(F)(F)F.O=C(c1ccco1)N1CC[C@@H]2CN(C3CCOCC3)CCO[C@@H]2C1", "Percent Effect": 13.99}
{"smiles": "Cc1cccc(C(=O)N2C[C@@H](C)[C@@]3(CCN(c4ccsc4)C3=O)C2)n1.O=C(O)C(F)(F)F", "Percent Effect": 5.09}
{"smiles": "Cc1ccc(CNCc2cccc3cccnc23)c(OC2CCOC2)c1", "note": "(stereo unspecified)", "Percent Effect": 87.35}
{"smiles": "Cc1ccc(C(=O)O)cc1-c1cccc(C(C)N(C)C)c1", "note": "(stereo unspecified)", "Percent Effect": -8.231}
{"smiles": "O=C(O)C(F)(F)F.O=C(c1ccnnc1)N1C[C@H]2CCC[C@@]2(COCc2ccccn2)C1", "Percent Effect": -25.48}
{"smiles": "CC(=O)N(C)[C@H]1CC[C@]2(CC1)CNC(=O)c1cc(C)ccc1O2", "Percent Effect": 5.316}
{"smiles": "COCCN1CCCC2(CCC(=O)N2Cc2cccnc2)C1.O=C(O)C(F)(F)F", "note": "(stereo unspecified)", "Percent Effect": -18.4}
{"smiles": "CCOCC1c2c(ncn2C)CCN1C(=O)c1cscn1", "note": "(stereo unspecified)", "Percent Effect": 57.96}
{"smiles": "CC(C)NC(=O)N1CCC2(CCC(=O)N2CCN2CCCC2)CC1.O=C(O)C(F)(F)F", "Percent Effect": -7.519}
{"smiles": "CC(Cn1cccn1)NCc1csc(-c2ccccc2F)n1", "note": "(stereo unspecified)", "Percent Effect": 54.47}
{"smiles": "O=C(CC1CN(Cc2ccccc2)CCO1)NCCN1CCOCC1", "note": "(stereo unspecified)", "Percent Effect": -41.8}
{"smiles": "COc1ccc(Cn2c(C3CCNCC3)cc3cccnc32)cc1.Cl", "Percent Effect": 2.964}
{"smiles": "N#CC1=C(N)Nn2c(nnc2-c2ccccc2Br)S1", "Percent Effect": -17.22}
{"smiles": "CC(C)C(=O)N1CCC(C)(c2cc(O)[nH]n2)CC1", "Percent Effect": 1.922}
{"smiles": "Cc1noc(C)c1CN1CC[C@H]2[C@H]1CCN2CC1CCOCC1.O=C(O)C(F)(F)F.O=C(O)C(F)(F)F", "Percent Effect": -9.429}
{"smiles": "CCc1cc(NCCNc2cccnc2)n2nccc2n1", "Percent Effect": 0.7035}
{"smiles": "Cn1cc(CN2CCCC23CCN(C(=O)c2ccncc2)CC3)cn1.O=C(O)C(F)(F)F", "Percent Effect": -22.55}
{"smiles": "O=C(CCN1CCN(c2ccc3nncn3n2)CC1)NC1CCCC1", "Percent Effect": -7.134}
{"smiles": "Cc1ccc(C2NC(=O)c3cc(C(C)C)sc3N2)cc1", "note": "(stereo unspecified)", "Percent Effect": 19.82}
{"smiles": "Cc1c[nH]c(C(=O)N2C[C@H]3CC[C@@H]2CN(Cc2cscn2)C3)n1", "Percent Effect": 2.551}
{"smiles": "c1ccc(COc2ccccc2CNC2CCc3ncnn3C2)cc1", "note": "(stereo unspecified)", "Percent Effect": 4.249}
{"smiles": "NC[C@H]1CC[C@H](C(NC(=O)c2ccccn2)c2ccccn2)CC1", "note": "(stereo partly specified)", "Percent Effect": 11.19}
{"smiles": "Cc1cc(Oc2ccc(NC(=O)C3CC3)cc2)cc(C2CCNCC2)n1.Cl", "Percent Effect": 4.147}
{"smiles": "O=C(O)C(F)(F)F.O=C(O)C(F)(F)F.O=C1[C@H]2CN(Cc3ccoc3)C[C@H]2CN1CCN1CCCC1", "Percent Effect": -10.49}
{"smiles": "CC(C)OCc1ncn2c1CN(Cc1cccs1)CCC2.O=C(O)C(F)(F)F", "Percent Effect": -1.604}
{"smiles": "CCOCC(=O)Nc1ccc(-n2ccc(C(N)=O)n2)cc1", "Percent Effect": 15.42}
{"smiles": "CCOCCCn1c(NC(=O)c2cc(C)no2)nc2ccccc21", "Percent Effect": 4.963}
{"smiles": "Cc1cc(F)ccc1N1CCC(N2C[C@@H](C)[C@@](C)(O)C2)CC1", "Percent Effect": 33.53}
{"smiles": "COc1cccc(C2CCN(c3ccc4cc[nH]c4n3)C2)c1OC", "note": "(stereo unspecified)", "Percent Effect": 36.99}
{"smiles": "Cc1oc(-c2ccsc2)nc1CNC(C)Cn1cccn1", "note": "(stereo unspecified)", "Percent Effect": -16.19}
{"smiles": "NC(=O)NC(=O)CN1CCN(CC2CC2)c2ccccc21", "Percent Effect": 61.15}
{"smiles": "CC(C)c1nc(CSc2nnc(C3CC3)n2CC(N)=O)no1", "Percent Effect": -3.28}
{"smiles": "COc1ccc(CNC(Cn2cncn2)c2ccccc2)cc1C", "note": "(stereo unspecified)", "Percent Effect": 7.595}
{"smiles": "COc1ccnc(CN2CCCC(CCc3ccc(F)cc3)C2)c1OC", "note": "(stereo unspecified)", "Percent Effect": 80.3}
{"smiles": "CC(C)c1nnc2n1CC(CNCc1ccsc1)CC2", "note": "(stereo unspecified)", "Percent Effect": -8.8}
{"smiles": "CCc1ccc(CN2C[C@H](OCC(=O)N(C)C)[C@H]3COC[C@H]32)o1.O=C(O)C(F)(F)F", "Percent Effect": 13.05}
{"smiles": "O=c1cc(CN2CCCC2)nc2n1CCCN(CC1CC1)C2", "Percent Effect": 59.59}
{"smiles": "CC(C)CC(NCc1cscn1)c1ccccn1", "note": "(stereo unspecified)", "Percent Effect": 27.38}
{"smiles": "N#Cc1ccc(N2CCC3(CC2)CC(N2CCOCC2)CO3)cc1.O=C(O)C(F)(F)F", "note": "(stereo unspecified)", "Percent Effect": 25.96}
{"smiles": "O=C(O)C(F)(F)F.O=C(O)C(F)(F)F.c1csc(CN2CCC3(CC2)CCN(CC2CC2)CC3)n1", "Percent Effect": -18.7}
{"smiles": "COc1ccc(CNC(c2cccc(F)c2)c2cnn(C)c2)cc1", "note": "(stereo unspecified)", "Percent Effect": -3.342}
{"smiles": "c1ccc(-c2nc(CN3CCn4c(nnc4C4CC4)C3)cs2)cc1", "Percent Effect": 10.73}
{"smiles": "O=C(C[C@@H]1COC[C@H]2CN(CC3CC3)C[C@@H]12)NCc1cccnc1.O=C(O)C(F)(F)F.O=C(O)C(F)(F)F", "Percent Effect": 9.594}
{"smiles": "C[S+]([O-])c1nncn1CC(=O)c1ccc(Br)cc1", "note": "(stereo unspecified)", "Percent Effect": 11.9}
{"smiles": "CC(C)c1nc2c(n1C)CCN(Cc1cccc(OCC(N)=O)c1)C2", "Percent Effect": -13.93}
{"smiles": "OC1CCN(C2CCN(c3ccc(Cn4ccnc4)cn3)CC2)CC1", "Percent Effect": 13.23}
{"smiles": "Nc1ncc(-c2ccc(NC(=O)[C@@H]3CCCCN3)cc2)cn1", "Percent Effect": -9.095}
{"smiles": "CNC(=O)CN1CCOCC12CCN(C(=O)c1ccccc1)CC2.O=C(O)C(F)(F)F", "Percent Effect": -17.78}
{"smiles": "Cc1cnc(NS(=O)(=O)c2cccc(C#N)c2)s1", "Percent Effect": -32.7}
{"smiles": "COc1cc(N2C[C@H](C(=O)NCC3CC3)[C@@H]3CCO[C@@H]3C2)ncn1.O=C(O)C(F)(F)F", "Percent Effect": -37.92}
{"smiles": "CCc1[nH]c2c(CNc3cc(C)nc(NC)n3)cc(C)cc2c1C", "Percent Effect": 100.4}
{"smiles": "Cc1cc2c(=O)n3c(nc2s1)CCN(Cc1cnc(C)n1C)CC3.Cl", "Percent Effect": 0.614}
{"smiles": "Fc1cccc(CN2CCC(c3noc(-c4ccccn4)n3)CC2)c1F", "Percent Effect": 12.47}
{"smiles": "c1ccc2c(c1)CN(c1ncnc3c1CCNC3)CCO2", "Percent Effect": 22.91}
{"smiles": "O=C(O)C(F)(F)F.O=C1COC2(CCN(C(=O)c3ccoc3)CC2)CN1Cc1ccccn1", "Percent Effect": -25.96}
{"smiles": "CC(=O)Nc1nc(CN2CCCC2Cn2cccn2)cs1", "note": "(stereo unspecified)", "Percent Effect": -5.465}
{"smiles": "CN1CCN(C(=O)Cn2nc(C(F)(F)F)c(Br)c2C2CC2)CC1", "Percent Effect": 82.35}
{"smiles": "O=C(O)C(F)(F)F.O=C(O)C(F)(F)F.c1cc(CO[C@@H]2CN(Cc3ccoc3)[C@@H]3CCCO[C@@H]32)ccn1", "Percent Effect": 21.84}
{"smiles": "CC(C)Cn1ccnc1CNC(=O)NC(C)c1nccs1", "note": "(stereo unspecified)", "Percent Effect": 55.14}
{"smiles": "CN1CC(=O)c2sc(NCCc3ccccc3)nc2C1", "Percent Effect": -13.74}
{"smiles": "O=C(CCC1CCCC1)N1CCC(c2ncc3c(n2)CCNC3)CC1", "Percent Effect": 14.08}
{"smiles": "O=S(=O)(NCCCN1CCCC1)c1cc(F)cc(F)c1", "Percent Effect": -10.46}
{"smiles": "O=C(Cc1ccc(F)cc1)N1CCn2cc(Cn3cccn3)nc2C1.O=C(O)C(F)(F)F", "Percent Effect": 1.862}
{"smiles": "CSCCC1c2nc[nH]c2CCN1Cc1cc(Cl)ccc1O", "note": "(stereo unspecified)", "Percent Effect": 106.2}
{"smiles": "CCNC(=O)NCc1nn(CCN2CCCC2)c(=O)c2ccccc12", "Percent Effect": 41.46}
{"smiles": "Cc1nc(CO[C@@H]2CN(Cc3ccccn3)[C@@H]3COC[C@@H]32)cs1", "Percent Effect": -33.39}
{"smiles": "I.c1cc2c(cc1C1(CNC3=NCCN3)CCCC1)OCCO2", "Percent Effect": -5.173}
{"smiles": "Cc1cccc(CN2CCC(NCC3CNc4cc(C)nn4C3)CC2)c1", "note": "(stereo unspecified)", "Percent Effect": 108.8}
{"smiles": "Fc1cnc(N2CCO[C@H]3[C@H](OCC4CCOCC4)CC[C@@H]32)nc1.O=C(O)C(F)(F)F", "Percent Effect": 47.96}
{"smiles": "CN1CCC(N2Cc3nc(N)ncc3C2=O)CC1", "Percent Effect": -6.315}
{"smiles": "CS(=O)(=O)NC[C@]12COC[C@H]1CN(CC1CCCC1)C2.O=C(O)C(F)(F)F", "Percent Effect": -15.72}
{"smiles": "Cc1cnn(CC2CN(Cc3nc(N)c4ccccc4n3)CCO2)c1", "note": "(stereo unspecified)", "Percent Effect": 8.088}
{"smiles": "O=C(NCCc1ccccc1)NCC(O)c1cccs1", "note": "(stereo unspecified)", "Percent Effect": 20.6}
{"smiles": "COc1ccc(-c2nnc(CNCCn3cccn3)o2)cc1", "Percent Effect": -11.96}
{"smiles": "O=C1CN(C(=O)c2ccc(Cl)cc2)CC(O)CN1Cc1cccs1", "note": "(stereo unspecified)", "Percent Effect": 16.61}
{"smiles": "Cc1ccc(CCNc2ncnc3sc4c(c23)CCNC4)o1", "Percent Effect": 98.95}
{"smiles": "COCCNC(=O)C(C)N1CCN(C)CC1.O=C(O)C(=O)O", "note": "(stereo unspecified)", "Percent Effect": 1.358}
{"smiles": "Cc1ccc(CN2CCOC3(CCN(CC4CCOC4)CC3)C2)cc1.O=C(O)C(F)(F)F.O=C(O)C(F)(F)F", "note": "(stereo unspecified)", "Percent Effect": 35.27}
{"smiles": "CC(c1cccc(-c2ncc(C#N)c(N)n2)c1)N(C)C", "note": "(stereo unspecified)", "Percent Effect": -10.92}
{"smiles": "CNC(=O)CN1CCOCC12CCN(Cc1ccncc1)CC2.O=C(O)C(F)(F)F.O=C(O)C(F)(F)F", "Percent Effect": -37.23}
{"smiles": "Cc1ccccc1CS(=O)(=O)c1nnc(C(C)NC(=O)OC(C)(C)C)o1", "note": "(stereo unspecified)", "Percent Effect": 89.48}
{"smiles": "O=C(C1CC=CC1)N1CCC2(CCN(Cc3ccccn3)C2=O)C1.O=C(O)C(F)(F)F", "note": "(stereo unspecified)", "Percent Effect": -18.77}
{"smiles": "O=C(CN1CCCC(c2ccn[nH]2)C1)Nc1nncs1", "note": "(stereo unspecified)", "Percent Effect": 98.23}
{"smiles": "c1ccc(CCN2CCCC2c2cncc(Nc3nncs3)n2)cc1", "note": "(stereo unspecified)", "Percent Effect": 99.24}
{"smiles": "CCc1nnc(Nc2cccc(C3CCN(S(=O)(=O)N(C)C)CC3)n2)s1", "Percent Effect": -4.928}
{"smiles": "CCc1cc(NCCNc2ccncc2C)n2nc(C)c(C)c2n1", "Percent Effect": 10.67}
{"smiles": "CCCS(=O)(=O)N1CC(=O)N(Cc2ccccc2OC)CC(O)C1", "note": "(stereo unspecified)", "Percent Effect": 56.43}
{"smiles": "Cc1ccc2c(c1)C(NCc1nccn1Cc1ccccc1)CCCO2", "note": "(stereo unspecified)", "Percent Effect": 102}
